From PubChem BioAssay AID504909 (Southern Research Specialized Biocontainment Screening …, 2011)
Entries with a potency or affinity are not part of this list. Active and inactive are the calls of the source. How the calls were made is not given here.

Assay: Vero cell cytotoxicity, dose response, cytotoxicity control for M. tuberculosis growth inhibitor project, Vero cells, purified and synthesized compounds, set 5 (AID 504909)
Conditions: series mostly up to 100 µM; viability: at the top concentration

SMILES	viability
CCSc1nc(C)c(C)c(=O)[nH]1	100% (inactive)
COc1c(N2CCNC(C)C2)c(F)cc2c(=O)c(C(=O)O)cn(C3CC3)c12 (configuration not stated)	108% (inactive)
CN[C@@H]1[C@H](O[C@H]2[C@H](O[C@H]3[C@H](O)[C@@H](O)[C@H](N=C(N)N)[C@@H](O)[C@@H]3N=C(N)N)O[C@@H](C)[C@]2(O)C=O)O[C@@H](CO)[C@H](O)[C@H]1O	106% (inactive)
NC(=O)c1cnccn1	97.8% (inactive)
O=C(CSc1nccc(=O)[nH]1)NC1CCCCC1	94.8% (inactive)
O=C(CSc1nc2ccccc2c(=O)[nH]1)NC1CCCC1	95.4% (inactive)
CC[C@@H](CO)NCCN[C@@H](CC)CO	108% (inactive)
Cc1cnc(SCC(=O)NC2CCCCC2)[nH]c1=O	97.2% (inactive)
NNC(=O)c1ccncc1	107% (inactive)
Nc1cc(=O)[nH]c(SCC(=O)NC2CCCCC2)n1	89.7% (inactive)
CCCc1cc(C(N)=S)ccn1	89.3% (inactive)
CCC(Sc1nc2ccccc2c(=O)[nH]1)C(=O)NC1CCCCC1 (configuration not stated)	99.5% (inactive)
O=C(CSc1nc2ccccc2c(=O)[nH]1)NCc1ccc(Cl)cc1	82.8% (inactive)
COC(=O)C(C)Oc1ccc(Cc2ncc(C(F)(F)F)cc2Cl)cc1 (configuration not stated)	85.8% (inactive)
CNC(=O)CSc1nc2ccccc2c(=O)[nH]1	92.2% (inactive)
CC(C)CCNC(=O)CSc1nc2ccccc2c(=O)[nH]1	99.5% (inactive)
CN1CCC(NC(=O)CSc2nc3ccccc3c(=O)[nH]2)CC1	102% (inactive)
O=C(CSc1nc2ccccc2c(=O)[nH]1)NC1CCCCC1	96.5% (inactive)
O=c1[nH]c(=S)[nH]c2ccccc12	81.5% (inactive)
CC(Sc1nc2ccccc2c(=O)[nH]1)C(=O)NC1CCCCC1 (configuration not stated)	99.7% (inactive)
CN(C)C(=O)CSc1nc2ccccc2c(=O)[nH]1	88.3% (inactive)
Cn1c(SCC(=O)NC2CCCCC2)nc2ccccc2c1=O	110% (inactive)
COc1cccc(NC(=O)CSc2nc3c(c(=O)[nH]2)CCC3)c1	93.6% (inactive)
CCOC(=O)CSc1nc(C)c(C)c(=O)[nH]1	98.6% (inactive)
Cc1nc(SCC(N)=O)[nH]c(=O)c1C	102% (inactive)
Cc1cc(=O)[nH]c(SCC(=O)NC2CCCCC2)n1	100% (inactive)
COC(=O)c1ccc(CNc2c(N3CCCC3)c(=O)c2=O)cc1	102% (inactive)
